According to PubChem BioAssay AID1159580 (chemical genetic matrix, 2015):
Where “and” joins values, the source holds several entries; their conditions need not be identical. Identical values can stand only once. Among all 5,500 compounds or so, about 2,000 (36%) were called active. Roughly 18% stayed inconclusive and do not appear here. Cut-off read from the data, not from the text of the source: active = normalized growth mostly below about 0.91 (no sharp cut-off); inconclusive = no clear call, values can overlap the other calls; inactive = mostly above about 0.92. Some of the results follow.

Test: chemical genetic growth profiling, strain panel (AID 1159580);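 note: tested at 20 µM; growth read once vehicle control cultures reached saturation at 30 °C; 1 = growth at the plate median or of vehicle wells; lower values mean less growth of the strain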
Conditions: S. cerevisiae deletion strains, growth OD

Measured: normalized growth

C=C[C@H]1CN2CC[C@H]1C[C@@H]2[C@H](O)c1ccnc2ccccc12
inactive: locus YAL013W, strain DEP1, active compounds read low 1 | locus YAL021C, strain ccr4, active compounds read low 1.01 | locus YAL026C, strain drs2, active compounds read low 0.994 | locus YAL030W, strain snc1, active compounds read low 0.999 | locus YBL061C, strain skt5, active compounds read low 0.992 | locus YBR009C, strain hhf1, active compounds read low 0.988 | locus YBR021W, strain FUR4, active compounds read low 1.02 | locus YBR023C, strain chs3, active compounds read low 0.981 | locus YBR171W, strain sec66, active compounds read low 0.988 | locus YBR229C, strain ROT2, active compounds read low 0.995 | locus YBR231C, strain swc5, active compounds read low 0.989 | locus YBR279W, strain paf1, active compounds read low 0.996 | locus YCL011C, strain gbp2, active compounds read low 0.988 | locus YCL016C, strain dcc1, active compounds read low 0.979 | locus YCL029C, strain bik1, active compounds read low 0.973 | locus YCL069W, strain vba3, active compounds read low 0.987 | locus YCR088W, strain abp1, active compounds read low 0.994 | locus YDL005C, strain med2, active compounds read low 0.975 | locus YDL035C, strain GPR1, active compounds read low 1.02 | locus YDL040C, strain nat1, active compounds read low 0.983 | locus YDL074C, strain BRE1, active compounds read low 0.999 | locus YDL101C, strain DUN1, active compounds read low 0.985 | locus YDL134C, strain PPH21, active compounds read low 0.997 | locus YDL185W, strain tfp1, active compounds read low 0.976 | locus YDL192W, strain arf1, active compounds read low 0.98 | locus YDR001C, strain nth1, active compounds read low 0.985 | locus YDR069C, strain doa4, active compounds read low 0.996 | locus YDR101C, strain arx1, active compounds read low 0.985 | locus YDR137W, strain rgp1, active compounds read low 0.99 | locus YDR150W, strain NUM1, active compounds read low 0.986 | locus YDR159W, strain sac3, active compounds read low 1.02 | locus YDR162C, strain NBP2, active compounds read low 0.988 | locus YDR195W, strain ref2 0.989 | locus YDR297W, strain sur2, active compounds read low 1.01 | locus YDR318W, strain mcm21, active compounds read low 0.985 | locus YDR334W, strain swr1, active compounds read low 0.977 | locus YDR335W, strain msn5, active compounds read low 0.99 | locus YDR388W, active compounds read low 0.988 | locus YDR392W, strain spt3, active compounds read low 0.973 | locus YDR502C, strain sam2, active compounds read low 0.982 | locus YEL003W, strain gim4, active compounds read low 0.989 | locus YEL037C, strain rad23, active compounds read low 0.983 | locus YEL061C, strain CIN8 (second series), active compounds read low 0.993 | locus YEL061C, strain CIN8, active compounds read low 0.998 | locus YER015W, strain faa2, active compounds read low 0.986 | locus YER016W, strain bim1, active compounds read low 0.987 | locus YER110C, active compounds read low 0.981 | locus YER111C, strain swi4, active compounds read low 0.975 | locus YER155C, strain BEM2 (second series), active compounds read low 0.972 | locus YER155C, strain BEM2, active compounds read low 0.995 | locus YER167W, strain BCK2, active compounds read low 1 | locus YFR010W, strain ubp6, active compounds read low 0.999 | locus YGL078C, strain dbp3, active compounds read low 1.01 | locus YGL086W, strain mad1, active compounds read low 1.01 | locus YGL167C, strain pmr1, active compounds read low 0.993 | locus YGL173C, strain kem1, active compounds read low 0.981 | locus YGL227W, strain vid30, active compounds read low 0.984 | locus YGL240W, strain doc1, active compounds read low 0.986 | locus YGL248W, strain PDE1, active compounds read low 0.994 | locus YGL253W, strain hxk2, active compounds read low 0.994 | locus YGR078C, strain PAC10, active compounds read low 0.988 | locus YGR135W, strain pre9, active compounds read low 0.978 | locus YGR229C, strain SMI1, active compounds read low 1.02 | locus YGR252W, strain gcn5, active compounds read low 1.17 | locus YHR013C, strain ard1, active compounds read low 0.962 | locus YHR027C, strain rpn1, active compounds read low 0.992 | locus YHR030C, strain SLT2, active compounds read low 0.994 and 0.988 | locus YHR079C, strain IRE1 (second series), active compounds read low 0.979 | locus YHR079C, strain IRE1, active compounds read low 1 | locus YHR094C, strain hxt1, active compounds read low 0.97 | locus YHR129C, strain ARP1, active compounds read low 0.989 | locus YHR142W, strain chs7, active compounds read low 0.974 | locus YHR200W, strain rpn10, active compounds read low 0.994 | locus YIL066C, strain RNR3, active compounds read low 0.992 | locus YIL073C, strain SPO22, active compounds read low 0.928 | locus YIL125W, strain kgd1, active compounds read low 0.988 | locus YIR030C, strain dcg1, active compounds read low 0.989 | locus YJL092W, strain hpr5, active compounds read low 0.99 | locus YJL095W, strain BCK1 (second series), active compounds read low 0.985 | locus YJL095W, strain BCK1, active compounds read low 0.977 and 1 | locus YJL115W, strain asf1, active compounds read low 0.972 | locus YJL129C, strain trk1, active compounds read low 0.992 | locus YJL134W, strain LCB3, active compounds read low 0.992 | locus YJL154C, strain vps35, active compounds read low 0.971 | locus YJL164C, strain tpk1, active compounds read low 0.987 | locus YJL166W, strain qcr8, active compounds read low 1 | locus YJL168C, strain set2, active compounds read low 0.983 | locus YJL187C, strain SWE1 (second series), active compounds read low 0.956 | locus YJR043C, strain POL32, active compounds read low 0.996 | locus YJR066W, strain TOR1, active compounds read low 0.989 | locus YJR075W, strain HOC1, active compounds read low 0.978
